The source of these data is PubChem BioAssay (NCATS).

Calls of active or inactive are those of the source. Calls come from the whole dose curve; as a rule, active = well fitted inhibition curve with a large enough effect; inconclusive = small, poorly fitted or top-dose-only effect; inactive = no such curve, though single readings can be large or run the other way.

The experiment in a line: qHTS assay for measurement of the activity of small molecule inhibitors on Zika virus induced Caspase-3 activity in human astrocytoma cells (AID 1224859). The settings on record: SNB-19 ZIKV-induced caspase-3/7, luminescence, 6 h; series mostly up to 45.7 µM. An outline of the steps:
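A cell-based luminescent caspase-3/7 assay used SNB-19 cells infected with ZIKV (2 FFU/cell) for 6 h following 1 h compound pretreatment.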
In general terms: qHTS replaces the single test concentration by a dilution series.
For `O=[N+]([O-])/C=C/c1ccc2c(c1)OCO2`, the result was inactive.
Next, `CCCN(CCC)[C@@H]1CCc2cccc(O)c2C1`: “inactive”; `N=C(N)c1ccc(CS(=O)(=O)F)cc1`: “inactive”.
As for `c1ccc2c(c1)[I+]c1ccccc1-2`, the entry is “inactive”; as for `NC(N)=NOCC[C@H](N)C(=O)O`, “inactive”.
Next, `NC(=O)c1ccc(OCC(O)CN2CC=C(c3ccc(F)cc3)CC2)cc1` (stereo unspecified): “inactive”.
As to `NC(=O)CI`, the compound was classed as inactive.
As for `OCc1cnc[nH]1`, the entry is “inactive”.
As for `Oc1ccc2c3c1O[C@H]1c4oc5ccccc5c4C[C@@]4(O)C(C2)N(CC2CC2)CCC314` (stereo partly specified), the entry is “inactive”; as for `CCCN1CCc2cc(O)cc3c2[C@H]1Cc1ccc(O)c(O)c1-3`, “inactive”; as for `NCC(CP(=O)(O)O)c1ccc(Cl)cc1` (stereo unspecified), “inactive”.
Next, `O=C1CC[C@@]2(O)C3Cc4ccc(O)c5c4C2(CCN3CC2CC2)[C@H]1O5` (stereo partly specified): “inactive”; `CN1CCc2cc(O)cc3c2[C@H]1Cc1ccc(O)c(O)c1-3`: “inactive”; `C[C@H](N)CN1CCc2ccc(Br)cc21`: “inactive”.
As to `COc1ccc2[nH]c3c(c2c1)CCNC3`, the compound was classed as inactive.
As for `C[C@@H]1O[C@H](C[N+](C)(C)C)CS1`, the entry is “inactive”.
As for `C[C@]12Cc3cn4c(nc3C=C1CCC1C2CC[C@@]2(C)[C@H]1CC[C@@]2(O)C#N)nc1ccccc14` (stereo partly specified), the entry is “inactive”.
Next, `CCCn1c(=O)c2[nH]c(C3CCCC3)nc2n(CCCOC(=O)c2ccc(S(=O)(=O)F)cc2)c1=O`: “inactive”.
With `Cc1sc2ccccc2c1CC1=NCCN1`, the result was inactive.
For the compound `CO[C@H]1CC=C2CCN3CCC4=C(CC(=O)OC4)[C@]23C1`, the outcome was inactive.
Next, `Ic1ccccc1CNC1C2CCN(CC2)C1C(c1ccccc1)c1ccccc1` (stereo unspecified): “inactive”.
